Screening results deposited in PubChem by The Scripps Research Institute Molecular Screening Center.
An excerpt weighted towards active compounds, which were near 1.9% of everything screened.
HTR5A ag ctr = counter-screen for OPRM1-OPRD1 agonists: human HTR5A agonism; 340,000 tested, 0.61% active; AID 504692; HTR5A agonist assay, luminescence, cell-based; P47898; activation, % at 9.3 µM; in the data active = activation mostly above about 9.5%, no sharp cut-off; inactive = mostly below about 7.6%;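 also: 0% = cells with vehicle only and 100% = reference agonist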
OPRM1-OPRD1 inv = inverse agonists of human mu-delta opioid receptor heterodimerization; inhibition, % at 9.3 µM; cell-based MOR-DOR heterodimer luminescence, inverse agonism; P35372+P41143; 340,000 tested, 0.21% active; in the data active = inhibition above about 22%, passing the limit was not always enough;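 also: 0% = cells with DMSO and 100% = wells without cells with DMSO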
Target sequence (P35372 whole entry, looked up): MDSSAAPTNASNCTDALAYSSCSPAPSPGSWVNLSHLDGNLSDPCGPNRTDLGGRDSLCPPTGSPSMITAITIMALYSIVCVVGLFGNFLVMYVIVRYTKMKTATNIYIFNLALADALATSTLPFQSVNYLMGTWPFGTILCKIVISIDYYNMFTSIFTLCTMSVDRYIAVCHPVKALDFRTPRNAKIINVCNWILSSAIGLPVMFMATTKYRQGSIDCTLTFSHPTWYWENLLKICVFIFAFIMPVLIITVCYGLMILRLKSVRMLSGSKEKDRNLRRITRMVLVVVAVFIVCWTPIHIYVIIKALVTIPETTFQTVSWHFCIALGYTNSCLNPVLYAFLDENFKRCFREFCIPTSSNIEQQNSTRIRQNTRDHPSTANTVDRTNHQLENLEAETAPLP
Target sequence (P41143 whole entry, looked up): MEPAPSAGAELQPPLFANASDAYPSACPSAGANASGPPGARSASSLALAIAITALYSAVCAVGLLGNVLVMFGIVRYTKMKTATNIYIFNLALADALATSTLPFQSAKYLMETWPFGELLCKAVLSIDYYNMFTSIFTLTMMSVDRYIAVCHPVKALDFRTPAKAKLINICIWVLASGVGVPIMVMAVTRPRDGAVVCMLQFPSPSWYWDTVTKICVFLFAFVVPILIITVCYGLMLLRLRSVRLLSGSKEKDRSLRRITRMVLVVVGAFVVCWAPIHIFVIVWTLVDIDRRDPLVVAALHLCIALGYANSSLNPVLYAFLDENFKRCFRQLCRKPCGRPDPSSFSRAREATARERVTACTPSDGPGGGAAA
MsrA inh = bovine MsrA inhibition; purified bovine MsrA, absorbance read-out; inhibition, % at 15.5 µM; 360,000 tested, 0.75% active; in the data active = inhibition above about 4.5%;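 also: 0% = vehicle wells with enzyme and 100% = reference inhibitor wells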
HTR5A inv ctr = counter-screen for OPRM1-OPRD1 inverse agonists: human HTR5A inverse agonism; P47898; HTR5A cell line, luminescence; inhibition, % at 9.3 µM; 340,000 tested, 0.083% active; AID 504634; in the data active = inhibition mostly above about 23%, no sharp cut-off; inactive = mostly below about 18%;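 also: 0% = cells with DMSO and 100% = no-cell wells with DMSO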
MsrA act = activates bovine MsrA enzyme. purified bovine MsrA, absorbance read-out. activation, % at 10.6 µM. 360,000 tested, 0.3% active. AID 602163; in the data active = activation above about 7.5%;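 also: 0% = vehicle and 100% = reference activator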
MOR-DOR ag = OPRM1-OPRD1 heterodimerization agonism; cells, luminescence; 340,000 tested, 0.3% active; activation, % at 9.3 µM; P35372+P41143; in the data active = activation above about 18%;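 also: 0% = vehicle-treated cells and 100% = reference agonist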
Active calls of the source: *; · = no result given.

SMILES	HTR5A ag ctr	OPRM1-OPRD1 inv	MsrA inh	HTR5A inv ctr	MsrA act	MOR-DOR ag
Cc1ccc(C(NC(=O)Nc2ccccn2)C(Cl)(Cl)Cl)cc1F (stereo not given)	12.2*	-51.4	-0.3	-15.7	-2.8	6.2
CCN(c1ccccc1)S(=O)(=O)c1ccc(C(=O)N(CCCN(C)C)c2nc3cc4c(cc3s2)OCO4)cc1	0.7	-163.5	-0.6	18.9	-1.7	31.5*
COc1cccc(/C=C(/C(=O)OCC(=O)NCC2CCCO2)c2ccccc2)c1 (stereo not given)	11.0*	-29.0	3.6	-27.3	-0.1	4.4
CCOC(=O)N1CCN(C(=O)C[C@H]2C[C@@]3(C(=O)OC)C(=C[C@H](C(C)(C)C)O[C@@H]3C)N(Cc3ccc4c(c3)OCO4)C2=O)CC1	·	·	0.0	·	·	·
CC(=O)OCCNc1cc(Sc2nc3ccccc3[nH]2)c2nonc2c1[N+](=O)[O-]	-6.3	35.1*	2.6	-0.8	-25.0	-6.3
Cc1nc(SCC(=O)NNC(=O)c2ccc(F)cc2)c2ccccc2n1	12.8*	8.4	0.6	-31.4	-12.1	-2.0
O=C(NCc1ccccc1)[C@H]1CCCN1C(=O)[C@H]1CCCN1C(=O)c1cccc(Cl)c1	·	·	-0.2	·	·	·
NC(=O)CSCc1c(Cl)cccc1Cl	12.5*	11.2	0.7	-19.5	-0.5	-2.0
COc1ccc(-c2csc(NC(=O)C3=NN(c4ccccc4)C(=O)CC3)n2)cc1	10.3*	7.3	0.0	-26.7	-2.2	-1.4
Cc1cc(/C=C\c2nc(O)c([N+](=O)[O-])c(=O)[nH]2)c(C)n1-c1ccccc1	-4.5	-194.2	4.2	12.8	-1.7	34.0*
O=S1(=O)N[C@H](Cc2ccccc2)COc2cccc(F)c21	·	·	2.6	·	·	·
CCCCNC(=O)C[C@H]1C[C@@]2(C(=O)OC)C(=C[C@H](COCc3ccccc3)O[C@@H]2C)N(Cc2ccc3c(c2)OCO3)C1=O	·	·	0.0	·	·	·
O=S1(=O)CC(N2CCN(CC3CC3)CC2)CN1C1CCCCC1 (stereo not given)	·	·	0.5	·	-2.0	·
COC(=O)[C@@H](N[C@H](/C=C/c1ccccc1)[C@@H](O)Cc1ccccc1)c1ccccc1	·	·	-0.7	·	·	·
CCCC(C)C(=O)NC1CCCCN(C)C1=O (stereo not given)	·	·	-0.5	·	·	·
O=C1c2ccc3c4c(ccc(c24)C(=O)N1NC(=O)C(F)(F)F)CC3	-1.1	-18.7	1.8	2.7	-2.4	3.1
CC(O)(CS(=O)(=O)Cc1ccccc1)C(=O)Nc1cccc(C(F)(F)F)c1 (stereo not given)	0.7	9.2	0.0	3.3	10.3*	-1.7
Cc1cc(C(=O)COC(=O)c2ccc(O)cc2)c(C)n1CC1COc2ccccc2O1 (stereo not given)	12.3*	-11.5	2.2	-42.8	-11.0	2.2
Cc1nn(-c2ccccc2)c(N)c1N=Nc1ccc(Cl)cc1	10.8*	-5.9	4.3	-29.8	-3.8	0.8
CC(C)C1S/C(=N/N=C/c2ccco2)NC1=O (stereo not given)	-2.5	10.0	4.7*	-1.2	0.0	-1.8
COc1ccc(/C=C\c2nc(=O)c3ccccc3o2)cc1	0.2	9.1	4.7*	-0.7	-4.5	-1.7
COc1cc(C(=O)O)cc(NC(=O)c2ccco2)c1OC	12.3*	15.6	0.6	-38.8	-2.8	-2.9
O=S(=O)(NCc1ccccc1)c1ccc(S(=O)(=O)N2CCCCC2)cc1	4.3	-0.1	-0.3	-14.1	-2.1	0.0
O=C(/C=C(\Nc1cccc(Cl)c1)c1ccccc1)c1ccccc1	·	·	-1.1	·	·	·
CCOc1cc(C(=O)O/N=C(\N)c2ccc([N+](=O)[O-])cc2)cc(OCC)c1OCC	13.4*	-55.2	0.5	-41.1	-3.9	10.9
SMILES	HTR5A ag ctr	OPRM1-OPRD1 inv	MsrA inh	HTR5A inv ctr	MsrA act	MOR-DOR ag
Cc1ccc2oc(=O)c3cnn(CC(=O)N4CCCc5ccccc54)c3c2c1	14.1*	5.5	-0.2	1.7	-6.2	-1.0
Cc1nc2ccccc2c2oc(C(=O)Nc3ccc(C(C)C)cc3)cc12	13.8*	-55.9	0.0	-39.2	-12.5	7.7
O=C(Cn1c(=O)n(CCC(=O)N2CCCCC2)c(=O)c2sccc21)NCc1ccccc1	12.6*	12.1	-0.6	-8.3	-1.2	-2.2
CCOC(=O)[C@]12CCCC=C1N(CCc1ccc(OC)c(OC)c1)C(=O)[C@H](CC(=O)N1CCSCC1)C2	·	·	0.4	·	·	·
COc1cccc(/C=C(/C(=O)OCC(=O)NC2CCCCCCC2)c2ccccc2)c1	1.8	-16.8	0.9	-4.6	-7.3	3.3
O=C(COc1ccc2ccc(=O)oc2c1)OCc1ccccc1	12.4*	0.1	0.3	-21.6	-1.1	0.0
COc1cc(OC)cc(C(=O)NC(=S)NNC(=O)[C@H]2C[C@@H]2c2ccccc2)c1	2.8	4.3	-0.4	-21.4	4.2	-0.9
O=C(NCc1ccccc1)[C@@H]1CCCN1C(=O)[C@H]1CCCN1C(=O)c1ccc(F)cc1	·	·	0.8	·	·	·
COc1ccc(C(=O)c2sc3nc(-c4ccccc4)ccc3c2N)cc1OC	17.8*	-57.7	-0.1	-10.0	0.2	9.7
C/C(=N/Nc1ccc([N+](=O)[O-])cc1)c1c[nH]c2ccccc12	-7.9	14.3	0.7	29.9*	-2.4	-2.9
COc1ccc(Nc2ccc3c(c2)=NC2(CCCCC2)[N+]=3[O-])cc1	2.2	-23.6	14.6*	9.9	5.2	4.3
O=C(N1CCCCC1)N1CCN(C(=O)N(c2ccccc2)c2ccccc2)CC1	8.6	1.9	-1.3	-22.6	-1.2	-0.3
O=C(COC(=O)c1cccnc1Cl)Nc1cccc(S(=O)(=O)N2CCCCC2)c1	1.8	6.8	0.4	-4.9	-3.3	-1.4
COc1ccccc1CCn1cnc(-c2ccccc2)c1CC(C)C	·	·	0.2	·	·	·
CCN(CC)C(=O)[C@H]1C[C@H](CC(=O)NCCCN(C)C)C(=O)N2CCc3c([nH]c4cc(CCC(=O)N(C)C)ccc34)[C@]12C	5.0*	13.5	0.7	-17.0	-2.1	-2.8
O=C(/C=C/c1ccco1)NC(=S)NNC(=O)c1ccco1	-2.1	6.2	6.6*	5.8	-14.0	-1.1
CCOC(=O)C1CCCN(C(=O)COc2ccc(C(=O)c3ccccc3)cc2)C1 (stereo not given)	0.1	4.3	0.4	2.4	-0.8	-0.7
CC(=NNS(=O)(=O)c1ccc([N+](=O)[O-])cc1)c1ccc(C)cc1	11.2*	0.2	0.2	-43.8	-3.1	0.0
COc1ccc(-c2cc(=O)c3ccccc3o2)cc1	-3.8	18.9	2.2	1.1	-3.8	-3.8
CCCCCNC(=O)C(CCc1ccccc1)n1c(=O)c(-c2ccccc2)nc2ccccc21 (stereo not given)	·	·	0.8	·	·	·
